Inhibition data for 19 compounds are collected here from ChEMBL document CHEMBL5606460, “ASAP - DENV-2 NS2B-NS3 protease fluorescence single point” (2024).

SMILES strings stand for the structures. Among all 2,000 compounds or so, about 110 (5.5%) showed an effect of 50% or more. The full list was thinned out, with strong results kept by preference.

The assay deals with Genome polyprotein (dengue virus type 2) (UniProt P29990).
The mark [1] stands for this setting: Thailand/16681/1984, Concentration 25.0 uM, Number of replicates 1.0.

As to `Cn1cc(CNC(=O)c2ccccc2[C@@H]2CCCCN2)cn1`, the inhibition by setting is: (Thailand/16681/1984, Concentration 49.5 uM, Number of replicates 2.0, Standard deviation 1.3250088302691205 %) -2.36%; (Thailand/16681/1984, Concentration 99.01 uM, Number of replicates 2.0, Standard deviation 0.6184423716804828 %) -1.37%; (Thailand/16681/1984, Concentration 198.0 uM, Number of replicates 2.0, Standard deviation 0.12536703369097324 %) -0.243%.

Take `Cc1cn(-c2cc(NC(=O)C3CCN(c4ccc(C=O)cc4)CC3)cc(C(F)(F)F)c2)cn1`: under setting [1], the inhibition turned out to be 12.1%.

Consider `O=Cc1ccc(N2CCC(C(=O)N3CCC(c4nc5ccccc5s4)CC3)CC2)cc1`, for which the inhibition under setting [1] worked out at 14.3%.

For `Cn1cc(CNC(=O)c2ccccc2CN)cn1`, the inhibition is, setting by setting: (Thailand/16681/1984, Concentration 49.5 uM, Number of replicates 2.0, Standard deviation 4.704758964680012 %) -1.53%; (Thailand/16681/1984, Concentration 99.01 uM, Number of replicates 2.0, Standard deviation 3.3738585950449482 %) -6.84%; (Thailand/16681/1984, Concentration 198.0 uM, Number of replicates 2.0, Standard deviation 1.4794083306984744 %) -5.39%.

Turning to `c1cnc2c(CN3CCC(c4c[nH]c5cccnc45)CC3)c[nH]c2c1`, the inhibition was -4.14% (Thailand/16681/1984, Concentration 49.5 uM, Number of replicates 2.0, Standard deviation 2.401783006640112 %); -3.47% (Thailand/16681/1984, Concentration 99.01 uM, Number of replicates 2.0, Standard deviation 2.691377880268528 %); -1.51% (Thailand/16681/1984, Concentration 198.0 uM, Number of replicates 2.0, Standard deviation 2.989922552884535 %).

As for `O=Cc1ccc(N2CCC(C(=O)N[C@@H](Cc3ccccc3)c3ccccc3)CC2)cc1`, the inhibition under setting [1] came out at 4.84%.

Consider `O=Cc1ccc(N2CCC(C(=O)NC[C@H]3COc4ccccc4O3)CC2)cc1`, for which the inhibition under setting [1] was found to be 15.5%.

Regarding `C#CCN(Cc1ccccc1Cl)C(=O)C1CCN(c2ccc(C=O)cc2)CC1`, the inhibition under setting [1] turned out to be 14.7%.

On to `C[C@H]1COCCN1C(=O)c1cc(Cl)ccc1NS(=O)(=O)c1ccc(Oc2ccccc2Cl)cc1`, for which the inhibition turned out to be 42.6% (Thailand/16681/1984, Concentration 49.5 uM, Number of replicates 2.0, Standard deviation 1.11087224122176 %); 79.8% (Thailand/16681/1984, Concentration 99.01 uM, Number of replicates 2.0, Standard deviation 0.41977451897359047 %); 92.9% (Thailand/16681/1984, Concentration 198.0 uM, Number of replicates 2.0, Standard deviation 0.050716482924917095 %).

On to `CNC(=O)c1cc(C#N)ccc1NS(=O)(=O)c1ccc(Oc2ccccc2Cl)cc1`, for which the inhibition (Thailand/16681/1984, Concentration 49.5 uM, Number of replicates 2.0, Standard deviation 0.4271842721165937 %) is 49.4%; the inhibition (Thailand/16681/1984, Concentration 99.01 uM, Number of replicates 2.0, Standard deviation 0.14972718509713318 %) stood at 88.8%; the inhibition (Thailand/16681/1984, Concentration 198.0 uM, Number of replicates 2.0, Standard deviation 0.1152868035427591 %) was 94%.

Regarding `CNC(=O)c1cc(Cl)ccc1NS(=O)(=O)c1ccc(C(=O)N2CCOCC2)cc1`, the inhibition runs as follows: (Thailand/16681/1984, Concentration 49.5 uM, Number of replicates 2.0, Standard deviation 0.9242131636205312 %) 0.016%; (Thailand/16681/1984, Concentration 99.01 uM, Number of replicates 2.0, Standard deviation 0.5448647637736805 %) 0.743%; (Thailand/16681/1984, Concentration 198.0 uM, Number of replicates 2.0, Standard deviation 0.08706358790592401 %) 3.74%.

In the case of `CNC(=O)c1nc(Cl)ccc1NS(=O)(=O)c1ccc(Oc2ccccc2Cl)cc1`, the inhibition (Thailand/16681/1984, Concentration 49.5 uM, Number of replicates 2.0, Standard deviation 0.5855266102241418 %) is 6.34%; the inhibition (Thailand/16681/1984, Concentration 99.01 uM, Number of replicates 2.0, Standard deviation 0.14494638377684543 %) worked out at 6.62%; the inhibition (Thailand/16681/1984, Concentration 198.0 uM, Number of replicates 2.0, Standard deviation 0.056926230997118174 %) stood at 4.4%.

Regarding `CCc1ccc(NS(=O)(=O)c2ccc(Oc3ccccc3Cl)cc2)c(C(=O)NC)c1`, the inhibition was determined as 20.1% (Thailand/16681/1984, Concentration 49.5 uM, Number of replicates 2.0, Standard deviation 2.280534278494396 %); 35.5% (Thailand/16681/1984, Concentration 99.01 uM, Number of replicates 2.0, Standard deviation 1.9533776277108892 %); 57.1% (Thailand/16681/1984, Concentration 198.0 uM, Number of replicates 2.0, Standard deviation 2.0141203401343657 %).

In the case of `CNC(=O)c1cncnc1NS(=O)(=O)c1ccc(Oc2ccccc2Cl)cc1`, the inhibition came out at 5.46% (Thailand/16681/1984, Concentration 49.5 uM, Number of replicates 2.0, Standard deviation 1.0127526920144583 %); 5.75% (Thailand/16681/1984, Concentration 99.01 uM, Number of replicates 2.0, Standard deviation 1.3865274661736828 %); 3.56% (Thailand/16681/1984, Concentration 198.0 uM, Number of replicates 2.0, Standard deviation 1.0625889801550739 %).

With `CNC(=O)c1cc(Cl)ncc1NS(=O)(=O)c1ccc(Oc2ccccc2Cl)cc1`, the inhibition (Thailand/16681/1984, Concentration 49.5 uM, Number of replicates 2.0, Standard deviation 0.003826975991637689 %) is -0.629%; the inhibition (Thailand/16681/1984, Concentration 99.01 uM, Number of replicates 2.0, Standard deviation 0.08610681229787821 %) is -0.288%; the inhibition (Thailand/16681/1984, Concentration 198.0 uM, Number of replicates 2.0, Standard deviation 0.5032468582115982 %) was found to be 12.6%.

For `CNC(=O)c1cc(Br)cnc1NS(=O)(=O)c1ccc(Oc2ccccc2Cl)cc1`, the inhibition runs as follows: (Thailand/16681/1984, Concentration 49.5 uM, Number of replicates 2.0, Standard deviation 0.1523274770628613 %) 20.5%; (Thailand/16681/1984, Concentration 99.01 uM, Number of replicates 2.0, Standard deviation 0.08785965758059779 %) 73.9%; (Thailand/16681/1984, Concentration 198.0 uM, Number of replicates 2.0, Standard deviation 0.12988512316778045 %) 87.2%.

For the compound `Cc1cc(CO)c2cccc(NC(=O)CN3CCOCC3)c2n1`, the inhibition by setting is: (Thailand/16681/1984, Concentration 49.95 uM, Number of replicates 2.0, Standard deviation 2.1720644748171827 %) 8.27%; (Thailand/16681/1984, Concentration 99.9 uM, Number of replicates 2.0, Standard deviation 1.8504772771832996 %) 15.1%.

As to `CS(=O)(=O)N1CCC(C(=O)Nc2nc3c(F)cccc3s2)CC1`, the inhibition amounted to 0.796% (Thailand/16681/1984, Concentration 49.5 uM, Number of replicates 2.0, Standard deviation 0.96531236791799 %); 0.997% (Thailand/16681/1984, Concentration 99.01 uM, Number of replicates 2.0, Standard deviation 0.9471689504241718 %); 0.83% (Thailand/16681/1984, Concentration 198.0 uM, Number of replicates 2.0, Standard deviation 0.2746253667085591 %).

As to `NCc1cccc(NC(=O)[C@H]2CCN(C(=O)OCc3ccccc3)C2)c1`, the inhibition is -1.99% (Thailand/16681/1984, Concentration 49.5 uM, Number of replicates 2.0, Standard deviation 1.9221944810499825 %); -1.6% (Thailand/16681/1984, Concentration 99.01 uM, Number of replicates 2.0, Standard deviation 1.6664051520702452 %); -1.98% (Thailand/16681/1984, Concentration 198.0 uM, Number of replicates 2.0, Standard deviation 2.955416090340052 %).
